An excerpt weighted towards active compounds, which were near 13% of everything screened.
HSD17B inh = inhibitors of human HSD17B10 dehydrogenase; Potency, µM (highest dose often 57.1 µM), without a hit: at the highest dose activity change, negative = inhibition, hits mostly inhibitors; Q99714; actives 7.6% (n = 75,000); recombinant HSD17B10, NADH fluorescence kinetic; AID 893;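 further: the protocol describes HADH2 (HSD17B10) and not the HSD17B4 of the title; potency means the concentration at half of the fitted maximal effect; on the % scale 0 is the no-effect control and ±100 the full control effect; nearly all actives have a fitted effect of over 70% in size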
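His-tagged E. coli-expressed HADH2 at 20 nM in 100 mM Tris-HCl pH 9.0 with 0.01 % Tween-20, preincubated 15 min with compound at room temperature. Reaction with 1 mM NAD+ and 90 uM beta-hydroxybutyryl coenzyme A; NADH fluorescence (360/450 nm) read kinetically over 4 min, last minus first point.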
GBA mod = modulators of human glucocerebrosidase; AID 360; actives 1.1% (n = 48,000); Potency, µM; purified enzyme, resorufin glucoside fluorescence (screen aimed at inhibitors), 20 min; P04062; in the data active means potency below about 15 µM; inconclusive means mostly about 16 µM to 33 µM;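 further: potency means the concentration at half of the fitted maximal effect; the screen sought inhibitors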
Target sequence (P04062 whole entry, looked up): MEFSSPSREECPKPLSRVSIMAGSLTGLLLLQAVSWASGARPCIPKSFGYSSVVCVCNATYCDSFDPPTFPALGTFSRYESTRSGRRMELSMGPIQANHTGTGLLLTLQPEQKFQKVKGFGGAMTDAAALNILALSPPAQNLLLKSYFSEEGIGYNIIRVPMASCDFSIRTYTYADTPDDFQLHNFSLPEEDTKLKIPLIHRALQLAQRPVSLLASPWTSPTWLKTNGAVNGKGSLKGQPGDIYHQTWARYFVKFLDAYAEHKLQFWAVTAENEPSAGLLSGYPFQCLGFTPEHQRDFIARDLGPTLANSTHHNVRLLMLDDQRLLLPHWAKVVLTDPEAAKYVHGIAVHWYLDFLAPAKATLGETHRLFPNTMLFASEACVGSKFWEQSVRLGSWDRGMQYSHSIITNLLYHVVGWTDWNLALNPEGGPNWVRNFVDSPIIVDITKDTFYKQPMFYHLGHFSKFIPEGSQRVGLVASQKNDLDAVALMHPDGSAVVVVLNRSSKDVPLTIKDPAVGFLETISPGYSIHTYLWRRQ
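Compounds titrated against 0.2 nM normal enzyme, 30 uM resorufin beta-D-glucopyranoside substrate, citrate/phosphate buffer with taurocholate and tween-20, pH 5.9. Reaction ran 20 min at room temperature; fluorescence (Ex 548/Em 600) gave AC50.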
AID923 = qHTS Assay for Allosteric/Competitive Inhibitors of Caspase-1: Spectroscopic Profiling in AFC Spectral Region | compound fluorescence, AFC spectral region (405/520 nm) | Potency, µM (titrated, usually from 57.5 µM), inactives show at the highest dose fluorescence increase, usual class: activators | actives 1.1% (n = 75,000) | AID 923, 2007; further: potency means the concentration at half of the fitted maximal effect; 0% is about no effect
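Compound autofluorescence profiled at 405 nm ex/520 nm em during kinetic caspase 1 run (50 nM enzyme, 5 uM Ac-WEHD-AFC, HEPES pH 7.5, 10 mM DTT). Titration up to 57 uM; baseline from regression intercept, normalized to AFC standard curve.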
4MU fluor = compounds fluorescent in 4-MU spectral region; compound autofluorescence, 340/450 nm, 4-MU equivalents; stronger effect = higher value; AID 589; max dye-equivalent concentration, M; actives 11% (n = 59,000); in the data active means max dye-equivalent concentration above about 10 nM; inconclusive means mostly about 1.1 nM to 9.6 nM
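Compounds in 100 mM Tris, pH 8.0, incubated 15 min at room temperature, then fluorescence read at 340 nm excitation/450 nm emission. Signal converted to 4-MU dye-equivalent concentration using an on-plate six-point 4-MU standard curve.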
A350 autofl = compounds fluorescent in Alexa 350 spectral region; max dye-equivalent concentration, M; Compound autofluorescence, 340/450 nm, Alexa 350 dye-equivalents; stronger effect = higher value; AID 590; actives 11% (n = 59,000); in the data active means max dye-equivalent concentration above about 10 nM; inconclusive means mostly about 1.1 nM to 9.6 nM
HADH2 inhib = inhibitors of human HADH2 dehydrogenase | Q99714 | recombinant HADH2, NADH fluorescence, beta-hydroxybutyryl-CoA | Potency, µM (series often up to 57.1 µM), inactives show at the highest dose activity change, negative = inhibition, usual class: inhibitors | actives 3.4% (n = 73,000) | AID 886; further: potency means the concentration at half of the fitted maximal effect; on the % scale 0 is the no-effect control and ±100 the full control effect; nearly all actives have a fitted effect of over 60% in size
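20 nM HADH2 + cpd, 15 min RT; add 1 mM NAD+/90 uM beta-hydroxybutyryl-CoA; kinetic fluorescence 360/450 nm, 4 min. Tris-HCl pH 9.0, 0.01% Tween-20.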
* hit, by the source's call; i = inactive; ? = inconclusive; / = not tested or not shown; [ ] = remark or other dose. Unless noted, the call rests on the fitted dose curve; in most records, active means well fitted curve in the direction sought with a large enough effect; inconclusive means small, poorly fitted or top-dose-only effect, or another doubt; inactive means no such curve, though single readings can be large; an effect the other way counts as inactive or inconclusive.

SMILES	HSD17B inh	GBA mod	AID923	4MU fluor	A350 autofl	HADH2 inhib
CCOC(=O)C1CCCN(C(=O)c2cc3ncc(Br)cn3n2)C1 (centres undefined)	1.9%	>76.9	-0.6%	i	i	1.0%
Cc1ccc(-c2cc(C(=O)NCc3ccco3)c3ccccc3n2)o1	3.98µM*	>76.9	0.0%	3.42e-07M*	3.94e-07M*	10.9%
O=C(NCc1ccco1)c1cc2ccccc2c(=O)o1	25.1µM*	>76.9	0.7%	?	?	?
Clc1ccc(/C=C\c2nc(Cl)c(-c3ccc(Cl)cc3)c(Cl)n2)cc1	?	/	0.9%[11.5 µM]	1.09e-08M*	?	17.7%[11.4 µM]
COCCCNc1oc(-c2ccccc2F)nc1C#N	20µM*	/	0.5%	/	/	31.6µM*
Cc1ccc(Sc2oc(/C=N/n3cnnc3)cc2Br)cc1	?	/	2.3%	/	/	0.6%[11.4 µM]
COc1cccc(N2CCN(c3ncnc4c3[nH]c3ccccc34)CC2C)c1 (centres undefined)	/	/	/	i	i	/
Cc1cc2c(nc1C)CCCN2C[C@H](O)CN1CCCc2nc(-c3ccc(Br)cc3)ccc21	-2.3%[11.4 µM]	/	-2.2%[11.5 µM]	/	/	8.5%[11.4 µM]
Cc1cc(NC(=O)c2cccc(C(=O)Nc3cc(C)on3)n2)no1	-3.3%	>76.9	-0.6%	i	i	5.9%
CCn1c(CCNC(=O)c2cccs2)nnc1SCC(=O)c1ccc(OC)cc1	?	>76.9	0.6%	i	i	?
COc1ccc(C2c3sc(=O)[nH]c3SC3C(=O)N(c4ccccc4)C(=O)C32)cc1 (centres undefined)	?	/	-2.4%	/	/	?
Cc1cc(NC(=O)c2cc(-c3ccncc3)nc3c(C)cccc23)no1	31.6µM*	>76.9	-0.2%	1.05e-08M*	?	8.7%
COc1ccc2[nH]c(=O)c(CN(CCCN3CCOCC3)C(=O)NCc3ccccc3)cc2c1	31.6µM*	/	2.0%	2.15e-07M*	1.65e-07M*	-12.4%
Cc1cc(NC(=O)c2cc(-c3ccccn3)nc3ccccc23)no1	-4.0%	>76.9	1.5%	i	i	2.6%
O=C(Cc1c(O)c2ccccc2[nH]c1=O)NC1CCCCCC1	?	>76.9	-0.2%	i	i	-15.6%
CCCC(=O)Nc1cc(OC)c(OC)cc1C(=O)O	0.9%	>76.9	-2.3%	i	i	-3.7%
COc1ccccc1NC(=O)N(Cc1ccco1)Cc1cc2c(C)ccc(C)c2[nH]c1=O	31.6µM*	>76.9	-1.2%	i	i	-29.5%
CC(C)=CCC/C(C)=C/CO/N=C1/[C@H]2O[C@@H]2[C@@H](O)[C@H]2[C@H]1CCn1c(=O)n(Cc3cc4c(cc3Cl)OCO4)c(=O)n12	-2.6%[11.4 µM]	/	-0.8%[11.5 µM]	/	/	10.6%[11.4 µM]
COc1ncc2ncc(=O)n(C[C@H]3CCCO3)c2n1	7.3%	/	3.4%	i	i	-14.9%
CCC(=O)OC1C2CC3=C4CC(=O)OC(c5ccoc5)[C@]4(C)CCC3[C@@](C)(C2=O)C(CC(=O)OC)C1(C)C (some centres undefined)	8.1%	/	-0.3%	/	/	/
N#Cc1nc(-c2ccccc2F)oc1NCCc1ccccn1	3.16µM*	>76.9	-3.0%	?	?	i
Cc1ccc(NC(=O)CSCC(=O)Nc2ncc3c(n2)CC(c2ccco2)CC3=O)cc1 (centres undefined)	0.4%	>76.9	-1.7%	i	i	-14.8%
CCc1ccc2[nH]c(=O)c(CN(CCCN3CCOCC3)C(=O)Nc3cccc(Cl)c3)cc2c1	0.9%	?	2.6%	i	i	-5.2%
NC(=O)C1=CN([C@@H]2O[C@@H](COP(=O)(O)OP(=O)(O)OC[C@@H]3O[C@H](n4cnc5c(N)ncnc54)[C@@H](OP(=O)(O)O)[C@@H]3O)[C@H](O)[C@@H]2O)C=CC1	3.8%	/	-1.9%	i	i	-11.8%
Oc1ccc2cccnc2c1	-21.6%	>76.9	15.8µM*	1.35e-08M*	1.85e-08M*	0.9%
Cn1c(C(=O)NCc2ccco2)cc2c(=O)[nH]c3ccccc3c21	31.6µM*	>76.9	-0.2%	i	i	-29.1%
CC1Cn2c(nc3sc4c(c3c2=O)CCC4)N1CCO (centres undefined)	31.6µM*	>76.9	3.1%	2.67e-08M*	2.69e-08M*	-28.7%

Compound activity: PubChem BioAssay, National Center for Advancing Translational Sciences (NCATS)
